Columns and labels:
Conditions in all cases: concentration: 1 μM, replicates: in singlicate; n = 1
ADCK4 = tested on: ADCK4
AKT1 = tested on: AKT1
AKT2 = tested on: AKT2
AKT3 = tested on: AKT3
ALK = tested on: ALK
AMPK-alpha1 = tested on: T1, AMPK-alpha1
T1 construct: gene PRKAA1

AMPK-alpha2 = tested on: T2, AMPK-alpha2
T2 construct: gene PRKAA2

ANKK1 = tested on: ANKK1
ARK5 = tested on: T3, ARK5
T3 construct: gene NUAK1

ASK1 = tested on: T4, ASK1
T4 construct: gene MAP3K5

ASK2 = tested on: T5, ASK2
T5 construct: gene MAP3K6

AURKA = tested on: AURKA
AURKB = tested on: AURKB
AURKC = tested on: AURKC
AXL = tested on: AXL
BIKE = tested on: T6, BIKE
T6 construct: gene BMP2K

BLK = tested on: BLK
BMPR1A = tested on: BMPR1A
BMPR1B = tested on: BMPR1B
BMPR2 = tested on: BMPR2
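Note: KINOMEscan kinase panel screen.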

| SMILES | %Inh (ADCK4) [%] | %Inh (AKT1) [%] | %Inh (AKT2) [%] | %Inh (AKT3) [%] | %Inh (ALK) [%] | %Inh (AMPK-alpha1) [%] | %Inh (AMPK-alpha2) [%] | %Inh (ANKK1) [%] | %Inh (ARK5) [%] | %Inh (ASK1) [%] | %Inh (ASK2) [%] | %Inh (AURKA) [%] | %Inh (AURKB) [%] | %Inh (AURKC) [%] | %Inh (AXL) [%] | %Inh (BIKE) [%] | %Inh (BLK) [%] | %Inh (BMPR1A) [%] | %Inh (BMPR1B) [%] | %Inh (BMPR2) [%] |
| --- | --- | --- | --- | --- | --- | --- | --- | --- | --- | --- | --- | --- | --- | --- | --- | --- | --- | --- | --- | --- |
| COc1cccc(C2=C(Nc3cccc(O)c3)C(=O)NC2=O)c1 [SB-390771] | 32 | 0 | 7 | 0 | 4 | 16 | 3 | 0 | 12 | 7 | 0 | 16 | 24 | 0 | 1 | 0 | 0 | 0 | 0 | 36 |
| Cn1cc(-c2ccc3c(c2)CCN3C(=O)Cc2cc(F)cc(F)c2F)c2c(N)ncnc21 [GSK2634140] | 19 | 0 | 0 | 0 | 8 | 18 | 13 | 12 | 20 | 0 | 0 | 18 | 92.6 | 59 | 89 | 33 | 72 | 0 | 5 | 0 |
| COc1cccc(CC(=O)N2CCc3cc(-c4cn(C)c5ncnc(N)c45)ccc32)c1 [GSK2608899] | 0 | 0 | 8 | 27 | 5 | 15 | 25 | 6 | 19 | 14 | 12 | 52 | 87 | 48 | 96.2 | 21 | 36 | 6 | 6 | 0 |
| Cn1cc(-c2cnc(N)c3c(-c4ccc5c(c4)CCN5C(=O)Cc4ccccc4)csc23)cn1 [GSK2593074] | 0 | 14 | 0 | 8 | 0 | 17 | 0 | 0 | 3 | 21 | 17 | 24 | 97.8 | 92.2 | 95.9 | 0 | 93 | 1 | 6 | 6 |
| CNc1nccc(-c2ccc3c(N)n[nH]c3c2)n1 [GSK2206003] | 26 | 0 | 0 | 0 | 33 | 0 | 0 | 33 | 0 | 0 | 0 | 8 | 0 | 46 | 0 | 94.1 | 54 | 7 | 71 | 6 |
| Cl.N#CCc1ccc(Nc2nccc(Nc3ccc(Oc4ccccc4)cc3)n2)cc1 [GW639905] | 72 | 0 | 4 | 0 | 40 | 0 | 0 | 98.9 | 0 | 0 | 7 | 6 | 31 | 34 | 22 | 26 | 94.1 | 0 | 0 | 0 |
| Cl.Cl.NC(CNC(=O)c1cc(Br)c(-c2ccnc3[nH]ccc23)s1)c1ccccc1 (stereo not shown) [GSK1322949] | 76 | 66 | 15 | 88 | 59 | 73 | 46 | 38 | 0 | 0 | 20 | 67 | 35 | 95.2 | 90.8 | 100 | 44 | 0 | 12 | 58 |
| O=C(Nc1n[nH]c2cc(-c3cccs3)ccc12)C1CC1 [SB-731284] | 0 | 0 | 0 | 0 | 28 | 0 | 0 | 45 | 0 | 0 | 39 | 42 | 51 | 42 | 0 | 84 | 0 | 2 | 35 | 24 |

Source: article PMC5540273 (PLoS ONE, 2017)
